Source: PubChem BioAssay (NCI)
Compounds without any hit were thinned out: in the full panel of roughly 83,000, 20% have a hit.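 Interpretation: 100, growth as untreated; towards 0, rising growth inhibition; 0, no net growth; 0 to -100, cell death. Compounds scoring below 10 were considered active.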 The source made the active and inactive calls.

Assays:
Test in all cases: NCI-60 one-dose screen, 48 h (100 = growth as untreated, 0 = no growth, -100 = all killed)
Settings in all cases: 10 µM unless noted
[1] = test system: DU-145 prostate
[2] = test system: K-562 leukemia
[3] = test system: MALME-3M melanoma
[4] = test system: MDA-MB-231 breast
[5] = test system: RXF 393 renal
[6] = test system: SF-268 CNS
[7] = test system: SF-295 CNS
[8] = test system: SF-539 CNS
[9] = test system: UACC-257 melanoma
[10] = test system: M14 melanoma
[11] = test system: HCT-15 colon
[12] = test system: HT29 colon
[13] = test system: SNB-75 CNS
[14] = test system: SNB-19 CNS
[15] = test system: U251 CNS
[16] = test system: PC-3 prostate
[17] = test system: SK-MEL-5 melanoma
[18] = test system: UACC-62 melanoma
[19] = test system: LOX IMVI melanoma
[20] = test system: SK-MEL-28 melanoma

Measured: growth

COc1cc(C(=O)N2CCN(c3ccccc3OC)CC2)c(NC(=O)c2cnccn2)cc1OCc1ccccc1
inactive: [1] 104% | [2] 10.8% | [3] 115% | [4] 73.1% | [5] 113% | [6] 114% | [7] 97.5% | [8] 88.9% | [9] 78% | [10] 98.4% | [11] 81.9% | [12] 106% | [13] 102% | [14] 85.9% | [15] 83.2% | [16] 70.9% | [17] 78.4% | [18] 73.3% | [19] 75.5% | [20] 132%

COC(=O)CCc1n(Cc2ccc3ccccc3c2)c2ccccc2[n+]1Cc1ccc2ccccc2c1
active: [2] 9.25% | [3] -34.5% | [4] -39.4% | [9] -28.2% | [10] -25.5% | [12] -25.5% | [13] -8.15% | [15] 8.5% | [16] 6.6% | [17] -92.9% | [18] -54% | [19] -59.3% | [20] 4.8%
inactive: [1] 28% | [5] 23.7% | [6] 12.1% | [7] 13.1% | [8] 16.3% | [11] 79.1% | [14] 16%

COc1ccc(C2=NN(c3ccc(S(N)(=O)=O)cc3)C(c3ccc(Cl)cc3)C2)c(O)c1 (stereo not given)
inactive: [1] 99.2% | [2] 23% | [3] 93.5% | [4] 76.5% | [5] 45.1% | [6] 83.8% | [7] 46.3% | [8] 89.9% | [9] 57.3% | [10] 51.3% | [11] 52.7% | [12] 49.9% | [13] 70.1% | [14] 85.3% | [15] 57.7% | [16] 27.7% | [17] 75.4% | [18] 52.9% | [19] 77.2% | [20] 74.9%

COc1ccc(/C=C/C(=O)Nc2ncnc3nc[nH]c23)cc1
inactive: [1] 92.1% | [2] 81.2% | [3] 96.4% | [4] 109% | [5] 95.4% | [6] 93.5% | [7] 107% | [8] 100% | [9] 100% | [10] 87.8% | [11] 92.2% | [12] 96.5% | [13] 82% | [14] 99.7% | [15] 99.4% | [16] 98.1% | [17] 94.8% | [18] 81.8% | [19] 101% | [20] 99.4%

O=C(NCc1ccccc1)c1ccc2c(c1)NC(=O)[C@@H]1CCCN21
inactive: [1] 99.7% | [2] 106% | [3] 92.2% | [4] 103% | [5] 109% | [6] 95.6% | [7] 98.7% | [8] 105% | [9] 104% | [10] 95.8% | [11] 99.6% | [12] 103% | [13] 86.6% | [14] 94.6% | [15] 102% | [16] 103% | [17] 101% | [18] 93.7% | [19] 91.2% | [20] 103%

CC(=O)ON1CCCC(P(=O)(OCOC(=O)C(C)(C)C)OCOC(=O)C(C)(C)C)C1=O (stereo not given)
inactive: [1] 10.7% | [7] 34.5% | [8] 11.3% | [9] 19.2% | [10] 12.9% | [13] 25.4% | [16] 17.7%
active: [2] 3.72% | [3] -8.77% | [4] -6.53% | [5] -20.8% | [6] 1.95% | [11] 3.57% | [12] -4.49% | [14] -7.66% | [15] -8.95% | [17] -55.7% | [18] -64.7% | [19] 9.18% | [20] -46.9%

Nc1c(C(=O)Nc2cccc3ccccc23)sc2nc3c(cc12)CCCCCC3
inactive: [1] 14.9% | [3] 75.9% | [4] 39.3% | [5] 21.8% | [6] 45.6% | [7] 23.7% | [9] 68.8% | [11] 24.6% | [13] 10.6% | [14] 27.8% | [15] 14.4% | [16] 35.1% | [17] 45.6% | [18] 32.4% | [19] 49.1% | [20] 65.8%
active: [2] 9.1% | [8] -0.219% | [10] 3.04% | [12] 0.156%

C#Cc1ccccc1NC(=O)c1sc2nc3c(cc2c1N)CCCCC3
inactive: [1] 104% | [2] 90.5% | [3] 102% | [4] 93.5% | [5] 113% | [6] 104% | [7] 113% | [8] 101% | [9] 110% | [10] 93.9% | [11] 97.6% | [12] 81.3% | [13] 90.4% | [14] 109% | [15] 99% | [16] 97.7% | [17] 97.2% | [18] 95.2% | [19] 95.8% | [20] 111%

CCCn1c2cc(OCc3cn(-c4ccc(Br)cc4)nn3)ccc2c2ccnc(C)c21
active: [13] -1.81%
inactive: [1] 90.2% | [2] 35.4% | [3] 87.1% | [4] 50.5% | [5] 51% | [6] 88% | [7] 65.6% | [8] 36.4% | [9] 53.3% | [10] 67.5% | [11] 73.5% | [12] 57.9% | [14] 53.8% | [15] 33.8% | [16] 74.5% | [17] 76.8% | [18] 38.8% | [19] 72.7% | [20] 80.3%

C1=CC2=CC=C3C=CC=C4C(c5nc6c7ccccc7c7ccccc7c6[nH]5)=CC(=C1)C2C34 (stereo not given)
inactive: [1] 105% | [2] 90.4% | [3] 117% | [4] 76.8% | [5] 99.8% | [6] 85.4% | [7] 113% | [8] 101% | [9] 105% | [10] 99.3% | [11] 90.8% | [12] 102% | [13] 102% | [14] 103% | [15] 104% | [16] 78.8% | [17] 101% | [18] 61.6% | [19] 86.3% | [20] 107%

CCCn1cc(/C=N\N=C2\C(=O)Nc3ccc(C)cc32)c2ccccc21
inactive: [1] 66.4% | [2] 17.6% | [3] 51.7% | [4] 34.4% | [5] 11.4% | [6] 46.6% | [7] 71.1% | [8] 33.9% | [9] 58.8% | [10] 56.3% | [11] 23% | [12] 17.1% | [13] 85.6% | [14] 63.3% | [15] 40% | [16] 18% | [17] 49.1% | [18] 40.4% | [20] 59.4%
active: [19] 4.42%

COc1cc(F)c(-c2nc3c(C)cccc3n2Cc2c(F)cccc2F)c(F)c1
inactive: [1] 108% | [2] 76.2% | [3] 79.5% | [4] 89.2% | [5] 97.8% | [6] 84.3% | [7] 79.9% | [8] 101% | [9] 76.2% | [10] 86.3% | [11] 81.9% | [12] 70.1% | [13] 71.5% | [14] 91.6% | [15] 83.6% | [16] 64.2% | [17] 85.6% | [18] 64.5% | [19] 87.8% | [20] 98.7%

Cc1ccc(-c2nc(C#N)c(S(=O)(=O)N(C)CCO)o2)cc1
inactive: [1] 90.2% | [2] 25% | [3] 60.1% | [4] 81.4% | [5] 107% | [6] 72.6% | [7] 104% | [8] 43% | [9] 77.9% | [10] 61.7% | [11] 37.6% | [12] 28.1% | [13] 101% | [14] 86.5% | [15] 83.7% | [16] 99.8% | [17] 71.4% | [18] 62.4% | [19] 41.9% | [20] 82%

c1ccc(Sc2ncccn2)nc1
inactive: [1] 109% | [2] 90% | [3] 111% | [4] 109% | [5] 110% | [6] 104% | [7] 109% | [8] 96% | [9] 99.2% | [10] 99.2% | [11] 102% | [12] 101% | [13] 72.5% | [14] 89.9% | [15] 104% | [16] 97.9% | [17] 102% | [18] 93.6% | [19] 92.6% | [20] 109%

NCCN1CCNCC1
inactive: [1] 104% | [2] 106% | [3] 109% | [4] 105% | [5] 135% | [6] 102% | [7] 109% | [8] 95.6% | [9] 25.9% | [10] 101% | [11] 100% | [12] 98.4% | [13] 92.2% | [14] 95.9% | [15] 102% | [16] 92% | [17] 109% | [18] 98.1% | [19] 101% | [20] 109%

COc1cc(/C=C/C(=O)c2cccs2)ccc1OCc1ccc(Cl)nc1
inactive: [1] 47.7% | [2] 41.3% | [3] 81.9% | [4] 82.8% | [5] 94.9% | [6] 85.1% | [7] 105% | [8] 91% | [9] 91.3% | [10] 82% | [11] 62.5% | [12] 97.3% | [13] 119% | [14] 66.6% | [15] 35.3% | [16] 69% | [17] 87.2% | [18] 71.3% | [19] 27.2% | [20] 92%
